# In PubChem BioAssay AID720706 (Broad Institute, 2013):
# Among all 350,000 compounds or so, about 5,500 (1.6%) were called active.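 How the source made its calls: active means significant combined selectivity score with lowered wild-type GFP, culture density cut under 30%, mutant RFP and density less affected; inactive means any of these conditions unmet.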 The list comes from a sample in which actives are over-represented; it also holds similar structures and randomly drawn compounds.
# Assay: GFP drop in mixed WT/humanized-ribosome E. coli culture – GFP/RFP fluorescence, OD600, single point, bacterial rRNA inhibitor project, primary screen (AID 720706)
# Settings: E. coli WT GFP vs humanized-ribosome RFP mutants, 24 h; GFP signal change (wild-type ribosome): stronger effect = lower value, DMSO median 0, no signal -100; OD600 change: measured here: OD600 growth, DMSO median 0, no signal -100; RFP signal change: measured here: RFP humanized mutant strains, DMSO median 0, no signal -100, concentration not given here
Structure (SMILES),GFP signal change (wild-type ribosome),OD600 change [%],RFP signal change [%]
C[C@H]1CN([C@@H](C)CO)C(=O)c2cc(NC(=O)Nc3ccc4c(c3)OCO4)ccc2O[C@H]1CN(C)S(=O)(=O)c1ccc(F)cc1,-3.35% (inactive),-0.035,3.46
O=C(NCCCc1ccccc1)C(=O)c1c[nH]c2ccccc12,0.21% (inactive),-1.22,-2.69
COC(=O)C[C@@H]1CC[C@@H]2[C@H](COc3ccc(NS(=O)(=O)c4ccccc4F)cc3C(=O)N2C)O1,-1.08% (inactive),1.69,1.71
O=C(NC1CCCC1)[C@@H]1[C@@H](CO)[C@@H]2Cn3c(ccc(-c4ccc(F)cc4)c3=O)[C@H]1N2Cc1cocn1,-0.879% (inactive),4.54,-1.31
CCCc1c(C(=O)O)cnn1-c1ccc(Cl)cc1,-6.54% (inactive),-3.54,0.509
Cc1ccc2c(N)c(C(=O)c3ccccc3)sc2n1,-33.7% (active),-0.632,-10.4
CO[C@H]1CN(C)C(=O)c2cc(NC(=O)c3cnccn3)ccc2OC[C@H](C)N(C(=O)C2CC2)C[C@H]1C,1% (inactive),-0.758,-0.83
S=c1nc2ccccc2c2nc(-c3cccnc3)[nH]n12,-0.36% (inactive),-3.58,-4.9
COc1cc(Cl)c(S(=O)(=O)N2CCN(Cc3ccc4c(c3)OCO4)CC2)cc1Cl,-5.43% (inactive),-7.87,-2.97
CN(C)C(=O)C[C@H]1C[C@@H]2c3cc(NC(=O)CC4CC4)ccc3O[C@@H]2[C@@H](CO)O1,1.34% (inactive),0.566,1.23
COc1ccc(CNC(=O)C[C@@H]2C=C[C@@H](NC(=O)c3ccc4c(c3)OCO4)[C@@H](CO)O2)cc1,3.42% (inactive),5.74,-0.879
Cc1ccc(C)c(NC(=O)NNC(=O)c2ccc3ccccc3c2O)c1,7.08% (inactive),7.28,-0.547
O=C(Cc1ccc(Cl)cc1)c1ccccc1,3.35% (inactive),2.91,-5.05
Cc1ccc(S(=O)(=O)N(C)C[C@@H]2Oc3ccc(NS(=O)(=O)c4cccs4)cc3C(=O)N([C@@H](C)CO)C[C@H]2C)cc1,-5.79% (inactive),-10.9,1.46
COCCn1c(=O)[nH]c(=O)c2cc(C(=O)c3cc(OC)ccc3O)cnc21,-0.725% (inactive),-0.37,12.8
CO[C@@H]1CN(C)C(=O)c2cc(NC(=O)C3CCCC3)ccc2OC[C@@H](C)N(C(=O)Nc2ccc(C(F)(F)F)cc2)C[C@H]1C,-37.8% (active),-17.8,-5.86

Structure (SMILES),GFP signal change (wild-type ribosome),OD600 change [%],RFP signal change [%]
CN(C)C(=O)[C@H]1[C@H](CO)[C@H]2Cn3c(ccc(-c4ccc(F)cc4)c3=O)[C@H]2N1C(=O)c1ccccn1,3.15% (inactive),9.51,0.335
CCC(C)CN1C(=O)CN(S(C)(=O)=O)CC1(C)C(=O)Nc1ccc2c(c1)OCCO2 (stereo not drawn),11.4% (inactive),6.25,0.462
COc1ccc(CN(C)C[C@@H]2Oc3ccc(NS(=O)(=O)c4cn(C)cn4)cc3C(=O)N([C@@H](C)CO)C[C@@H]2C)cc1,2.98% (inactive),9.11,-0.744
Cc1ccc(C)c(NC(=O)c2ccc3nccnc3c2)c1,4.03% (inactive),7.77,-0.371
CC1(C(=O)Nc2ccc3c(c2)OCCO3)CSCC(=O)N1CCOc1ccccc1 (stereo not drawn),-19.5% (active),-13.7,6.62
COc1ccc(C#Cc2ccc([C@H]3[C@@H](CO)N4CCCCN(S(=O)(=O)c5cn(C)cn5)C[C@H]34)cc2)cc1,-58.4% (inactive),-77.4,-16.4
COc1ccc(C2CC(c3ccccc3)=NN2C(=O)CSc2nccc(=O)[nH]2)cc1 (stereo not drawn),5.08% (inactive),8.39,-0.959
COc1ccc2c3c(n(C)c2c1)[C@H](CO)N(S(=O)(=O)c1ccc(C)cc1)CC31CCN(C(=O)c2ccccn2)CC1,-3.17% (inactive),-3.75,3.99
CCN1C(=O)/C(=C2\SC(N3CCCCC3)=NC2=O)c2ccccc21,-24% (active),0.66,-4.52
COc1ccccc1C1/C(=C(/O)c2ccc(C)cc2)C(=O)C(=O)N1Cc1ccco1 (stereo not drawn),6.88% (inactive),7.9,1.73
O=c1[nH]n2c(-c3ccccc3)nc(O)c2c2ccccc12,-31.6% (active),-7.74,0.585
COc1cccc(OC)c1C(=O)N1CCN(Cc2ccccc2F)CC1,11.6% (inactive),16.8,0.962
CCCNC(=O)N(C)C[C@H]1Oc2ncc(-c3cccc(C#N)c3)cc2C(=O)N([C@@H](C)CO)C[C@@H]1C,6.13% (inactive),2.48,4.15
COCC(=O)N(C)C[C@H]1[C@@H](c2ccccc2)[C@H](CO)N1C(=O)Cc1ccncc1,4.17% (inactive),8.74,0.341
CC(C)NC(=O)N(C)C[C@H]1OCc2ccccc2-c2c(n(C)c3ccccc23)C(=O)N([C@H](C)CO)C[C@@H]1C,0.94% (inactive),5.88,-4.42
